This note sets out measurements from PubChem BioAssay (NCI).

This is part of a sample that, as a whole, favours compounds with a hit. Of some 83,000 tested, about 20% had one in any assay.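 Method: cells in 96-well plates; compound added at one concentration; 48 h incubation; percent growth measured; values under 10 scored active.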 Values without a mark were called inactive. Calls of active or inactive are those of the source.

Test systems include NCI-H23 lung; NCI-H226 lung; NCI-H322M lung; HOP-62 NSCLC; NCI-H460 lung; HOP-92 NSCLC; NCI-H522 lung; A549/ATCC NSCLC; 786-0 renal; COLO 205 colon; DU-145 prostate; K-562 leukemia; MALME-3M melanoma; MDA-MB-231 breast; RXF 393 renal; SF-268 CNS; SF-295 CNS; SF-539 CNS; UACC-257 melanoma; M14 melanoma.
Common to all, as to test: NCI-60 one-dose screen, 48 h (100 = growth as untreated, 0 = no growth, -100 = all killed)
Details in all cases: 10 µM unless noted

Turning to `CC(=O)OC[C@@]1(C)C2CC[C@]3(C)C(CC=C4C5CC(C)(C)CC[C@]5(C(=O)Nc5ccc(Br)cc5)CC[C@]43C)[C@@]2(C)C[C@@H](OC(C)=O)[C@@H]1OC(C)=O` (stereo not given in full), the growth in the test with NCI-H23 lung is 45.6%; with NCI-H226 lung, 45.2%; in the test on NCI-H322M lung it was 67.9%; in the test on HOP-62 NSCLC, 38.5%; with NCI-H460 lung, 17%; in the test on HOP-92 NSCLC, 54.7%. Also, the growth with NCI-H522 lung was 45.6%; in the test on A549/ATCC NSCLC, 38.9%; in the test on 786-0 renal, 51.2%; with COLO 205 colon, 43.8%; in the test on DU-145 prostate, 49%; in the test on K-562 leukemia it was 19.2%. In addition, the growth was 55.9% in the test on MALME-3M melanoma; 62.3% in the test with MDA-MB-231 breast; 72.8% in the test with RXF 393 renal; 66.1% in the test on SF-268 CNS; 26.8% with SF-295 CNS; 38.7% with SF-539 CNS. The growth in the test on UACC-257 melanoma was 20%; in the test on M14 melanoma it was 52.6%.
As for `COc1ccc(N2N=C(c3ccc4c(c3)OCO4)CC2c2cccc(NC(=O)CCNS(=O)(=O)c3ccc(Cl)cc3)c2)cc1` (stereo not given), the growth with NCI-H23 lung is 32.6%; in the test on NCI-H226 lung, 30.8%; in the test with NCI-H322M lung, 51.8%; in the test with HOP-62 NSCLC, 50.2%; in the test with NCI-H460 lung it was 22.3%; in the test on HOP-92 NSCLC, 32%. In addition, the growth in the test with NCI-H522 lung is -80.7% (active); with A549/ATCC NSCLC it was 33.4%; with 786-0 renal, 43%; in the test on COLO 205 colon, 29.2%; with DU-145 prostate, 39.7%; in the test with K-562 leukemia, 9.67% (active). Also, the growth in the test with MALME-3M melanoma is 18.7%; in the test on MDA-MB-231 breast, -5.89% (active); with RXF 393 renal it was 4.88% (active); in the test with SF-268 CNS it was 32.8%; in the test on SF-295 CNS, 10.7%; in the test with SF-539 CNS, 38.2%. Further, the growth in the test with UACC-257 melanoma is 49.2%; in the test with M14 melanoma, 29.5%.
As to `COc1ccc(NC(=O)Cn2c(O)c(N=Nc3ccc(S(N)(=O)=O)cc3)c3ccccc32)cc1`, the growth is 10.5% in the test with NCI-H23 lung; 39.8% in the test with NCI-H226 lung; 34.4% in the test on NCI-H322M lung; 8.57% (active) with HOP-62 NSCLC; 21.3% in the test with NCI-H460 lung; 79.6% in the test with HOP-92 NSCLC. Moreover, the growth was 66.6% with NCI-H522 lung; 24.6% in the test with A549/ATCC NSCLC; -25.3% (active) in the test with 786-0 renal; 58.5% with COLO 205 colon; 82.4% with DU-145 prostate; 40.8% with K-562 leukemia. In addition, the growth in the test on MALME-3M melanoma is 29.8%; in the test with MDA-MB-231 breast, -22.1% (active); with RXF 393 renal it was 82.7%; in the test with SF-268 CNS, 69.1%; with SF-295 CNS, 22.1%; in the test on SF-539 CNS it was 23.4%. Also, the growth in the test with UACC-257 melanoma is 67%; in the test on M14 melanoma it was 27.4%.
Take `COc1cc2oc(-c3cccc(C(=O)Nc4ccc(Cl)cc4)c3)cc(=O)c2c(OCCNC(=O)[C@H](CCC(=O)OC(C)(C)C)NC(=O)OC(C)(C)C)c1OC`: the growth in the test on NCI-H23 lung was 106%; in the test on NCI-H226 lung it was 95.9%; in the test with NCI-H322M lung it was 98.4%; in the test with HOP-62 NSCLC, 95.3%; with NCI-H460 lung, 101%; in the test with HOP-92 NSCLC, 84.2%. Further, the growth in the test with NCI-H522 lung is 89%; in the test with A549/ATCC NSCLC it was 92.8%; with 786-0 renal it was 93.4%; with COLO 205 colon, 117%; in the test with DU-145 prostate, 108%; with K-562 leukemia, 81.5%. Moreover, the growth with MALME-3M melanoma is 106%; in the test with MDA-MB-231 breast, 85.4%; in the test on RXF 393 renal, 84.3%; with SF-268 CNS, 81.8%; in the test on SF-295 CNS, 94.5%; in the test with SF-539 CNS, 87.8%. The figures for the growth in the test with UACC-257 melanoma and with M14 melanoma were 107% and 106%, respectively.
As to `O=C1NC(=O)c2c1c1c3cc(Br)ccc3[nH]c1c1oc3ccc(F)cc3c21`, the growth in the test on NCI-H23 lung was -23.6% (active); with NCI-H226 lung, -0.591% (active); with NCI-H322M lung, -11.8% (active); in the test with HOP-62 NSCLC, -42% (active); with NCI-H460 lung, -82.6% (active); with HOP-92 NSCLC, -53.2% (active). Also, the growth in the test on NCI-H522 lung was -61.6% (active); in the test on A549/ATCC NSCLC, 53.5%; in the test on 786-0 renal it was -40.8% (active); in the test on COLO 205 colon, 30.1%; in the test with DU-145 prostate, -31.5% (active); in the test on K-562 leukemia, 4.29% (active). Moreover, the growth is -31.1% (active) in the test with MALME-3M melanoma; -25.3% (active) in the test with MDA-MB-231 breast; -47.7% (active) in the test on RXF 393 renal; -22.6% (active) with SF-268 CNS; -64.3% (active) in the test with SF-295 CNS; -68.5% (active) in the test on SF-539 CNS. Further, the growth in the test on UACC-257 melanoma was 48.4%; in the test on M14 melanoma, 20%.
Turning to `CCC(C)(C)c1ccc(OCCCCN2CCN(c3ccncc3)CC2)cc1`, the growth was 22.1% in the test with NCI-H23 lung; 39.8% with NCI-H226 lung; 83.9% with NCI-H322M lung; 37.4% in the test with HOP-62 NSCLC; 24.9% in the test with NCI-H460 lung; 3.82% (active) with HOP-92 NSCLC. Moreover, the growth with NCI-H522 lung is 36%; in the test on A549/ATCC NSCLC it was 47.4%; in the test on 786-0 renal, -56.4% (active); in the test with COLO 205 colon it was -81.9% (active); in the test on DU-145 prostate, 60.8%; in the test on K-562 leukemia, -1.88% (active). The growth in the test on MALME-3M melanoma is -85% (active); with MDA-MB-231 breast it was -30.9% (active); in the test with RXF 393 renal, -7.66% (active); in the test with SF-268 CNS, 66.7%; in the test with SF-295 CNS it was -35.6% (active); in the test on SF-539 CNS, -36% (active). In addition, the results for the growth in the test on UACC-257 melanoma and in the test with M14 melanoma were 37.5% and -56.6% (active), respectively.
With `Cc1cc2c(cc1Cl)C(=O)/C(=C/c1ccccc1)O2`, the growth with NCI-H23 lung was 0.835% (active); with NCI-H226 lung it was 14.6%; with NCI-H322M lung, 73.5%; in the test with HOP-62 NSCLC, 21.8%; with NCI-H460 lung, 24.6%; in the test with HOP-92 NSCLC, 44.4%. Moreover, the growth in the test with NCI-H522 lung is -75% (active); with A549/ATCC NSCLC it was -59.7% (active); with 786-0 renal, -38.5% (active); in the test on COLO 205 colon it was 32.7%; in the test on DU-145 prostate, -94.3% (active); with K-562 leukemia, 9.17% (active). The growth is -46.8% (active) with MALME-3M melanoma; -36.5% (active) in the test with MDA-MB-231 breast; -33.9% (active) in the test on RXF 393 renal; 64% in the test on SF-268 CNS; 24.9% in the test with SF-295 CNS; -98.5% (active) with SF-539 CNS. Further, the growth was 36.1% in the test with UACC-257 melanoma and 30.9% in the test on M14 melanoma.
